Compound activity as filed in PubChem.
Most compounds without a hit are left out; they make up all but 1.3% or so of the library.
PI5P4Ka inh: qHTS for Inhibitors of phosphatidylinositol 5-phosphate 4-kinase (PI5P4K); PI5P4Kalpha enzyme, ADP-Glo luminescence, 60 min; stronger effect = lower value; max response, %; actives 1.2% (n = 330,000); active = max response of -50% or lower; inconclusive = between -30% and -50%; inactive = -30% or higher; note: value at the top dose of about 77 µM; % is set by controls: 0 for no effect and ±100 for the full control effect
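Compounds were pin-transferred onto PI5P4Kalpha and substrate in HEPES pH 7.4 buffer with EGTA, CHAPS and 5% DMSO. ATP (5 microM final) started the reaction, which ran 60 minutes at room temperature before ADP-Glo detection.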
WRN helicase inh: qHTS for Inhibitors of WRN Helicase | Bifunctional 3'-5' exonuclease/ATP-dependent helicase WRN (Homo sapiens), Q14191 | WRN helicase unwinding, fluorescent forked duplex, kinetic | Potency, µM (series often up to 114 µM), inactives show top-dose activity change, negative = inhibition, actives largely listed as inhibitors | actives 0.46% (n = 360,000) | AID 651768, 2012; note: potency is the fitted concentration of half-maximal effect; % is set by controls: 0 for no effect and ±100 for the full control effect; nearly all actives have a fitted effect of over 55% in size
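Fluorescence dequenching readout, ex 525 nm/em 598 nm, kinetic mode: forked duplex DNA (100 nM final) with adjacent fluorophore and quencher unwound by WRN (20 nM final) with 2 mM ATP. Compound preincubation 15 min, room temperature.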
Tb PGK inh: qHTS Assay to Find Inhibitors of Phosphoglycerate Kinase; Phosphoglycerate kinase, glycosomal (Trypanosoma brucei brucei), P07378; PGK/GAPDH coupled, Kinase-Glo luminescence, 60 min; Potency, µM (highest dose often 57.5 µM), for the others: top-dose activity change, negative = inhibition, hits mostly inhibitors; actives 0.043% (n = 380,000); AID 602233, 2012; note: potency is the fitted concentration of half-maximal effect; % is set by controls: 0 for no effect and ±100 for the full control effect; nearly all actives have a fitted effect of over 60% in size
Target sequence (P07378 whole entry, looked up): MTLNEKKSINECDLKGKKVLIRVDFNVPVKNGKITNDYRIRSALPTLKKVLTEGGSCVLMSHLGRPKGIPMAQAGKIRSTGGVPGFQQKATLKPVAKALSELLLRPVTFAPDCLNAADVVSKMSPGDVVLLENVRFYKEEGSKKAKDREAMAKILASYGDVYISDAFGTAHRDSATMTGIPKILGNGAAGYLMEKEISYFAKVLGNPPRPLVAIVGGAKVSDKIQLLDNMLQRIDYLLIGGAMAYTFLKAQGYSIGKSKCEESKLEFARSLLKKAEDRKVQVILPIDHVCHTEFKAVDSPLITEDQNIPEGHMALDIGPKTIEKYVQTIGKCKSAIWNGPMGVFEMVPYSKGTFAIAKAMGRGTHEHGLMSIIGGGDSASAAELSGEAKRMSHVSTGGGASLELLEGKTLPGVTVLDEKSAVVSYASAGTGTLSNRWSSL
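Luminescent ATP detection (Kinase-Glo Plus) follows a 60-minute room-temperature incubation, with wells lacking PGK as controls. Buffer: 100 mM TEA (pH 7.6), 5 mM MgCl2, 0.01% Tween-20. Coupling enzyme GAPDH (100 nM final) supplies unstable 1,3-BPG in-well.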
Pin1 inh: qHTS Assay to Find Inhibitors of Pin1; Potency, µM (top dose mostly 115 µM), without a hit: at the top dose activity, negative = inhibition, hits mostly inhibitors; Peptidyl-prolyl cis-trans isomerase NIMA-interacting 1 (Homo sapiens), Q13526; Pin1 FP peptide displacement, HiFluor488, 10 min; actives 0.009% (n = 390,000); AID 504891, 2011; active = well fitted inhibition curve with a large enough effect in the polarisation, with a control signal flat, not every such curve was filed as active; inconclusive = small, poorly fitted or top-dose-only effect, or effect the other way, or a change in a side signal; inactive = no such curve, though single readings can be large or run the other way; the % refers to the polarisation; note: potency is the fitted concentration of half-maximal effect; % is set by controls: 0 for no effect and ±100 for the full control effect
Target sequence (Q13526 whole entry, looked up): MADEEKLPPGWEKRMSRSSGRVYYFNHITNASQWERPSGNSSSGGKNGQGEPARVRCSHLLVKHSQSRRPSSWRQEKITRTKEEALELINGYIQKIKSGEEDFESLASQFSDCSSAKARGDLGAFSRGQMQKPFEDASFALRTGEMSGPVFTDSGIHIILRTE
GRP78 ERSR act: qHTS for Inducers of the Endoplasmic Reticulum Stress Response (ERSR) in Human Glioma: qHTS | U87-MG GRP78 promoter luciferase reporter, 16 h | Potency, µM, for inactives: at the top dose activation, most hits filed as activators | actives 0.02% (n = 420,000) | AID 602332, 2012; note: potency is the fitted concentration of half-maximal effect; series mostly up to about 76 µM; % of control where 0% means no effect; nearly all actives have a fitted effect of over 35% in size
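Stably transfected U87-MG glioma cells carrying a GRP78-based luciferase sensor; 16 h compound incubation. Luminescence end-point read 10 min after Bright-Glo addition at room temperature.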
FEN1 inhibitor: qHTS Assay for the Inhibitors of Human Flap endonuclease 1 (FEN1); P39748; Recombinant FEN1 flap cleavage, fluorescence, 15 min; Potency, µM (doses to about 114 µM), without a hit: at the top dose activity change, negative = inhibition, usual class: inhibitors; actives 0.35% (n = 390,000); note: potency is the fitted concentration of half-maximal effect; % is set by controls: 0 for no effect and ±100 for the full control effect; nearly all actives have a fitted effect of over 65% in size
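Recombinant FEN1 (10 nM) was preincubated with pin-transferred compounds for 15 min at room temperature, then flap DNA substrate (50 nM final) was added. Plates were read at 0 and 15 min, and normalized concentration–response data were fitted to a four-parameter Hill equation.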
ADP-Glo interf: qHTS for Inhibitors of PI5P4K: ADP-Glo counter assay | shares compounds with PI5P4Ka inh | ADP-Glo detection counter-screen, luciferase luminescence, no enzyme | Potency, µM (doses to about 76.9 µM), without a hit: at the top dose activity change, negative = inhibition, most hits filed as inhibitors | 1,100 tested, under 10 active | AID 743285, 2014
* = called active by the depositor; [ ] = remark or other dose. Unless noted, calls come from the whole dose curve; as a rule, active = well fitted curve in the direction sought with a large enough effect; inconclusive = small, poorly fitted or top-dose-only effect, or another doubt; inactive = no such curve, though single readings can be large; an effect the other way counts as inactive or inconclusive.

COc1ccccc1CNc1nc(NCCOc2ccccc2)c2sccc2n1 was read as WRN helicase inh -11%, GRP78 ERSR act -5% and ADP-Glo interf -6%.
COc1ccc2c(CC(=O)OCC(=O)Nc3cccc(C)c3)coc2c1 was read as PI5P4Ka inh -56*, WRN helicase inh inconclusive, Tb PGK inh -23%, Pin1 inh -1%, GRP78 ERSR act 2%, FEN1 inhibitor inconclusive and ADP-Glo interf 0%.
For OCCNc1nc(Nc2ccc(Br)cc2)nc2ccccc12 the results were PI5P4Ka inh -14, WRN helicase inh -33%, Tb PGK inh -2%, Pin1 inh 2%, GRP78 ERSR act inconclusive and FEN1 inhibitor -27%.
For CCn1c(-c2ccccc2F)nc2cc(NC(C)=O)cc(C(=O)N3CCCC3c3nccs3)c21 (stereo not given) the results were GRP78 ERSR act -5%.
For Clc1cccc(Cc2c(-c3ccco3)nc3ccc(Br)cn23)c1 the results were PI5P4Ka inh -82*, WRN helicase inh -36%, GRP78 ERSR act -13% and ADP-Glo interf -2%.
`CCC(C)n1c(SCC(=O)Nc2ccc3[nH]c(=O)[nH]c3c2)nc2ccccc2c1=O` (stereo not given) gave PI5P4Ka inh -50*, WRN helicase inh 1%, Tb PGK inh -7%, Pin1 inh 6%, GRP78 ERSR act -3%, FEN1 inhibitor -24% and ADP-Glo interf -1%.
`COc1ccc(OC)c(C2CC(=O)N3CN(c4cccc(Cl)c4C)CSC3=C2C#N)c1` (stereo not given) gave PI5P4Ka inh -64*, WRN helicase inh 0%, Tb PGK inh -3%, Pin1 inh 4%, GRP78 ERSR act -2%, FEN1 inhibitor -21% and ADP-Glo interf -6%.
Screening COc1cc2nc(CN(CCO)C3CS(=O)(=O)CC3O)nc(N3CCCCC3)c2cc1OC (stereo not given) returned GRP78 ERSR act -3%.
For Cc1cc(-c2csc(N)n2)c(C)n1C the results were PI5P4Ka inh -60*, WRN helicase inh inconclusive, Tb PGK inh -8%, Pin1 inh inconclusive, GRP78 ERSR act -4%, FEN1 inhibitor inconclusive and ADP-Glo interf -6%.
Cc1c(C(=O)NCC2(N3CCOCC3)CCCCCC2)cnn1-c1nccc(-c2ccccc2F)n1 was read as GRP78 ERSR act -1%.
For O=C(Nc1ccc(Cl)cc1)Nc1ccccc1CC[N+](=O)[O-] the results were PI5P4Ka inh -79*, WRN helicase inh -36%, Tb PGK inh -9%, Pin1 inh -1%, GRP78 ERSR act 3%, FEN1 inhibitor -14% and ADP-Glo interf -3%.
Screening CCn1nc(CC(=O)Nc2nnc(CC(=O)N3CCOCC3)s2)c2ccccc2c1=O returned PI5P4Ka inh 2, WRN helicase inh -14%[57.1 µM], Tb PGK inh 5%, Pin1 inh -5%, GRP78 ERSR act 2%, FEN1 inhibitor 5% and ADP-Glo interf 0%.
`C=CCn1c(SCC(=O)O)nnc1-c1cccc(Cl)c1` gave PI5P4Ka inh -3, WRN helicase inh -10%, Tb PGK inh inactive, Pin1 inh -1%, GRP78 ERSR act 6% and FEN1 inhibitor 36%.
COCCNc1nc(NCc2ccccc2OC)c2sccc2n1 was read as PI5P4Ka inh 2, WRN helicase inh -2% and GRP78 ERSR act -8%.
`Cc1c(C(=O)O)cccc1-c1ccc(/C=C2\SC(=O)NC2=O)o1` gave PI5P4Ka inh -57*, WRN helicase inh -4%[11.6 µM], Tb PGK inh -2%, Pin1 inh -20%, GRP78 ERSR act -11%, FEN1 inhibitor inconclusive and ADP-Glo interf -4%.
Screening C1=Cc2ccccc2/C1=C\c1ccc(/C=C2\C=Cc3ccccc32)cc1 returned GRP78 ERSR act 0% and FEN1 inhibitor 14%.
For Cc1cc(-c2nc3c4c5c(sc4[nH]c(=O)n3n2)CCC5)c(C)o1 the results were PI5P4Ka inh -59*, WRN helicase inh inconclusive, Tb PGK inh -23%, Pin1 inh inconclusive, GRP78 ERSR act -7%, FEN1 inhibitor inconclusive and ADP-Glo interf -6%.
CC(Cc1n[nH]c(=S)o1)c1ccccc1 (stereo not given) was read as PI5P4Ka inh -22, WRN helicase inh 3%, Tb PGK inh -1%, Pin1 inh -11%, GRP78 ERSR act 1% and FEN1 inhibitor -18%.
O=C(N[C@@H](Cc1ccccc1)C(=O)OCc1ccccc1)c1nc[nH]c1C(=O)NC(c1ccccc1)c1ccccc1 was read as PI5P4Ka inh 7, WRN helicase inh -13%, Tb PGK inh -3%, Pin1 inh inconclusive, GRP78 ERSR act -3%, FEN1 inhibitor 8% and ADP-Glo interf -2%.
`COc1ccc(OC)c(C2CC(=O)N3CN(c4cccc(Cl)c4)CSC3=C2C#N)c1` (stereo not given) gave PI5P4Ka inh -77*, WRN helicase inh 0%, Tb PGK inh -9%, Pin1 inh 0%, GRP78 ERSR act -4%, FEN1 inhibitor inconclusive and ADP-Glo interf -11%.
For Cn1nnc2cc(C(=O)NC3CC3)ccc21 the results were PI5P4Ka inh -59*, WRN helicase inh -16%, Tb PGK inh -3%, Pin1 inh -12%, GRP78 ERSR act -5%, FEN1 inhibitor -13% and ADP-Glo interf -1%.
O=C(COC(=O)c1ccc(Br)o1)Nc1ccc(F)cc1[N+](=O)[O-] was read as PI5P4Ka inh 1, WRN helicase inh -3%, Tb PGK inh inactive, Pin1 inh -3%, GRP78 ERSR act -4% and FEN1 inhibitor -12%.
`O=S1(=O)N=C(Oc2ccccc2C(F)(F)F)c2ccccc21` gave Pin1 inh -3%.
